Source: ChEMBL document CHEMBL1961873, “Compounds: GSK PKIS; Assays: Nanosyn kinase panel” (2012)

Legend:
[1] = target: Sphingosine kinase 1 (Homo sapiens) (UniProt Q9NYA1); settings: at 1 µM;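 also: mean SPHK1 inhibition value reported from the GSK PKIS kinase panel screen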
[2] = target: T1, Sphingosine kinase 2 (Homo sapiens) (UniProt Q9NRA0); settings: at 0.1 µM
T1 sequence (whole entry): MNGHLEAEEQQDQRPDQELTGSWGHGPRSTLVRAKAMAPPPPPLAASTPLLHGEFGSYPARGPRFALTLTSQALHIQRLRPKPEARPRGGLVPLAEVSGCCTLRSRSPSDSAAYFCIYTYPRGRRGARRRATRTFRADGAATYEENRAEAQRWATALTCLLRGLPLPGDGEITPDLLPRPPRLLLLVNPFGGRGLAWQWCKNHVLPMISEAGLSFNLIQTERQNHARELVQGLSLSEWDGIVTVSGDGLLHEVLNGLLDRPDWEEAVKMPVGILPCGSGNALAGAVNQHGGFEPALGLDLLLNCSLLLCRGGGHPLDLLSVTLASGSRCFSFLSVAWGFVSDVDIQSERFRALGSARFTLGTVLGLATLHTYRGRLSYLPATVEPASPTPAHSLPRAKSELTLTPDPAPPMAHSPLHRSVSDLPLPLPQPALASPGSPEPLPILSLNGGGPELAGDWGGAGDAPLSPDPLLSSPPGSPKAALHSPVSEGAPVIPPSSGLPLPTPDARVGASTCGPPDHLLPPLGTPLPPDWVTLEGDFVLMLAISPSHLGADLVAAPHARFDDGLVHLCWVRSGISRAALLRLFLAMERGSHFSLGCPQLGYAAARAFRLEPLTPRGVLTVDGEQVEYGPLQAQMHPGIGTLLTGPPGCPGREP

[3] = target: T1, Sphingosine kinase 2 (Homo sapiens); settings: at 1 µM
[4] = target: Casein kinase II subunit alpha (Homo sapiens) (UniProt P68400); settings: at 0.1 µM
[5] = target: Casein kinase II subunit alpha (Homo sapiens) (UniProt P68400); settings: at 1 µM
[6] = target: T2, Inhibitor of nuclear factor kappa-B kinase subunit alpha (Homo sapiens) (UniProt O15111); settings: at 0.1 µM
T2 sequence (whole entry): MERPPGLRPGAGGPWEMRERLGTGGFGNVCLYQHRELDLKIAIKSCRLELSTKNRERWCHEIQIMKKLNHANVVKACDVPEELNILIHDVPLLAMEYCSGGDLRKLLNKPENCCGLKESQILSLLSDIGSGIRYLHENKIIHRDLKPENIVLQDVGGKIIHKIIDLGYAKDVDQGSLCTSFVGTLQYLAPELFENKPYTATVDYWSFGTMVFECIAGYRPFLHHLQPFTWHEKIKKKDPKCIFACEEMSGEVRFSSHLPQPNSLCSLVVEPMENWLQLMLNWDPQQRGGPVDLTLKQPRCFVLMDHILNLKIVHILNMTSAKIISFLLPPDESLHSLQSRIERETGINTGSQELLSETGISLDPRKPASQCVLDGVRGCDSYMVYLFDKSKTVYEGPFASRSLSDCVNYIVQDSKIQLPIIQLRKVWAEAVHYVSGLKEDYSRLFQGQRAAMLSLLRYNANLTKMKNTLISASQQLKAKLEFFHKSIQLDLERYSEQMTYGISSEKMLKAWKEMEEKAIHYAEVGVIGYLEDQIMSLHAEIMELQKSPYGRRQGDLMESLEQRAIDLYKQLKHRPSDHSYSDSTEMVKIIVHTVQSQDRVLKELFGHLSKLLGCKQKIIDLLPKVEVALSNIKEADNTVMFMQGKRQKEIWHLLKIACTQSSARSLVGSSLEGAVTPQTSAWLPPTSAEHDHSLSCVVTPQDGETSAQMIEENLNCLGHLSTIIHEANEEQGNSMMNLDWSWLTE

[7] = target: T2, Inhibitor of nuclear factor kappa-B kinase subunit alpha (Homo sapiens); settings: at 1 µM
[8] = target: T3, Inhibitor of nuclear factor kappa-B kinase subunit beta (Homo sapiens) (UniProt O14920); settings: at 0.1 µM
T3 sequence (whole entry): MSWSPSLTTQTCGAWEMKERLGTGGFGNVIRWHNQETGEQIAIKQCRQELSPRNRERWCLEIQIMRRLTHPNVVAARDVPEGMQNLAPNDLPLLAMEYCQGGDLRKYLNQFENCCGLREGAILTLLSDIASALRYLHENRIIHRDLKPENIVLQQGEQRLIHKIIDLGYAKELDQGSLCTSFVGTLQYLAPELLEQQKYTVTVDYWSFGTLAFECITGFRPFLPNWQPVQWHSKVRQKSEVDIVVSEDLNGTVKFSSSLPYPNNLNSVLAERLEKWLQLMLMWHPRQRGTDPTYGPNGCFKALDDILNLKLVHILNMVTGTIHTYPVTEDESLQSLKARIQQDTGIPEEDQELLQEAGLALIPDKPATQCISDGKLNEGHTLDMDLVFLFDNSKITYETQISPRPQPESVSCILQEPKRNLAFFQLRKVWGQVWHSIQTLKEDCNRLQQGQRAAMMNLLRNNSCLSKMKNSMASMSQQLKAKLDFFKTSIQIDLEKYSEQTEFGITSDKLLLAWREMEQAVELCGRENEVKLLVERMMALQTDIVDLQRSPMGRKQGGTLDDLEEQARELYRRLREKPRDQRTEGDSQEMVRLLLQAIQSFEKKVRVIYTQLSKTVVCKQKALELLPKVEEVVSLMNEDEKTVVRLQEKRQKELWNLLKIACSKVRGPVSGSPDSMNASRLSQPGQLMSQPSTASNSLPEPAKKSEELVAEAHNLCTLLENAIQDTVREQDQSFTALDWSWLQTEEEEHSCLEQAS

[9] = target: T3, Inhibitor of nuclear factor kappa-B kinase subunit beta (Homo sapiens); settings: at 1 µM
[10] = target: T4, Inhibitor of nuclear factor kappa-B kinase subunit epsilon (Homo sapiens) (UniProt Q14164); settings: at 0.1 µM
T4 sequence (whole entry): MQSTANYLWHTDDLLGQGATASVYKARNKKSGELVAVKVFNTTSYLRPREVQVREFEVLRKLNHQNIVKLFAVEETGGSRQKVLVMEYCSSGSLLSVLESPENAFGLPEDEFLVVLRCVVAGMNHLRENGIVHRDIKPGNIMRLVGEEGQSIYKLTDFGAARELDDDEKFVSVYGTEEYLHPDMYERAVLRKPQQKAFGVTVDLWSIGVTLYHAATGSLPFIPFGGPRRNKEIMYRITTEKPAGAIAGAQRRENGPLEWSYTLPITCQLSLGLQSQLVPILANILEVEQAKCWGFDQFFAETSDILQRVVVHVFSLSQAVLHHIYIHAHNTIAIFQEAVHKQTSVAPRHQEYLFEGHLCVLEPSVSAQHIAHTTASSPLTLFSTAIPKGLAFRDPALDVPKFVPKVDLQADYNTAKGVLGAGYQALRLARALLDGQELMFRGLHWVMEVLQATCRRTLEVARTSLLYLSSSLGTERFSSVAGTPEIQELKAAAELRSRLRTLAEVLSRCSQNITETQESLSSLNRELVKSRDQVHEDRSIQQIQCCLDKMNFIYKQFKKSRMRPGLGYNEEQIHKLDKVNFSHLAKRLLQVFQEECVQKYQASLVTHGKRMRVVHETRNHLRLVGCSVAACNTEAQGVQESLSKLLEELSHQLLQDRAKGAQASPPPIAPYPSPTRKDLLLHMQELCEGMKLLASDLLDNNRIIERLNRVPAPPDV

[11] = target: T5, Serine/threonine-protein kinase Nek1 (Homo sapiens) (UniProt Q96PY6); settings: at 0.1 µM
T5 sequence (whole entry): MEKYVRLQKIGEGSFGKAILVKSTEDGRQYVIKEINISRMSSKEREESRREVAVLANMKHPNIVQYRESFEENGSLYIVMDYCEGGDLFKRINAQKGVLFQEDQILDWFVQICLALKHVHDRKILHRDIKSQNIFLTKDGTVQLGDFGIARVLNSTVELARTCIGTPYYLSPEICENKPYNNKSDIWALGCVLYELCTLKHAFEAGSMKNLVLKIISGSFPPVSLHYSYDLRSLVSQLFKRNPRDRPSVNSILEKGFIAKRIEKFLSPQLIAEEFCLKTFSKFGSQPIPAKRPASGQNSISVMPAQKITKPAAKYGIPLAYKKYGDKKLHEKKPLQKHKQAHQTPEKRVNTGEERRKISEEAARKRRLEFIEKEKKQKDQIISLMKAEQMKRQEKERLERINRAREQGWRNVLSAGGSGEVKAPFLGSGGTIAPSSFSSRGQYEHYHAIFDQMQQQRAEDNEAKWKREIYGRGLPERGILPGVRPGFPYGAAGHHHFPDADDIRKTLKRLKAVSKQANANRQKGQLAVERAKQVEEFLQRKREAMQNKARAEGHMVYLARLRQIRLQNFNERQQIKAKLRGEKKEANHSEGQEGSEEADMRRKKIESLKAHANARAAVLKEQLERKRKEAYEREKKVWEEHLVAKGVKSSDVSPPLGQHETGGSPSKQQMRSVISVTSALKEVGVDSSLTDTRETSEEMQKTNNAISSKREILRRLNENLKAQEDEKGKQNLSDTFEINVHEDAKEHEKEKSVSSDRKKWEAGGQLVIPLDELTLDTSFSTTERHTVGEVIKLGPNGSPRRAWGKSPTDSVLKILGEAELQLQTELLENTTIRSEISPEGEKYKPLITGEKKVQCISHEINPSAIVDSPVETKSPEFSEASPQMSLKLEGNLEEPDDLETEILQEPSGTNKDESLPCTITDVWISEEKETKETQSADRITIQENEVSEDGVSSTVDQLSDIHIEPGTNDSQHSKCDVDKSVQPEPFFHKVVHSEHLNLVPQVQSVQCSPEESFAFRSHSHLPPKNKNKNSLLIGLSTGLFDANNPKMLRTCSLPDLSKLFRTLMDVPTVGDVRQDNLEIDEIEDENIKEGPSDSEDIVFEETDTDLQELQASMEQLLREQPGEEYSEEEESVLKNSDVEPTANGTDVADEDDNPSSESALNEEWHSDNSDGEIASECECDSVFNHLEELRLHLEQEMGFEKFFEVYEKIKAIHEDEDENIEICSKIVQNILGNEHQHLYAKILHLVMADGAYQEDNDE

[12] = target: T5, Serine/threonine-protein kinase Nek1 (Homo sapiens); settings: at 1 µM
[13] = target: T6, Serine/threonine-protein kinase Nek2 (Homo sapiens) (UniProt P51955); settings: at 0.1 µM
T6 sequence (whole entry): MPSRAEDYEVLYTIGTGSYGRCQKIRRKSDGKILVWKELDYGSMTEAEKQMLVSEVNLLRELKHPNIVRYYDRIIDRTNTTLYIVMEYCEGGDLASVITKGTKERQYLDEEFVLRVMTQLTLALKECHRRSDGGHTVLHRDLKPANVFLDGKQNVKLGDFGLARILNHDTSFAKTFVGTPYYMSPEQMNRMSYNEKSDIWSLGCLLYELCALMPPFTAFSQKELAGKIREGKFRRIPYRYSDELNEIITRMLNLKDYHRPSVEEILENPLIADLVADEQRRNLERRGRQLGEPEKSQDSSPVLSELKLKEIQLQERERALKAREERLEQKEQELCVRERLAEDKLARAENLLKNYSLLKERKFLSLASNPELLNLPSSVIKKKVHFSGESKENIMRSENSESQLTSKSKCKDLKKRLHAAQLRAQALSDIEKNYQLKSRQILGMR

[14] = target: T6, Serine/threonine-protein kinase Nek2 (Homo sapiens); settings: at 1 µM
[15] = target: Serine/threonine-protein kinase Nek6 (Homo sapiens) (UniProt Q9HC98); settings: at 0.1 µM
[16] = target: Serine/threonine-protein kinase Nek6 (Homo sapiens) (UniProt Q9HC98); settings: at 1 µM
[17] = target: Serine/threonine-protein kinase Nek7 (Homo sapiens) (UniProt Q8TDX7); settings: at 0.1 µM
[18] = target: Serine/threonine-protein kinase Nek7 (Homo sapiens) (UniProt Q8TDX7); settings: at 1 µM
[19] = target: T7, Serine/threonine-protein kinase Nek9 (Homo sapiens) (UniProt Q8TD19); settings: at 0.1 µM;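 also: reported value is the mean percent inhibition of NEK9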
T7 sequence (whole entry): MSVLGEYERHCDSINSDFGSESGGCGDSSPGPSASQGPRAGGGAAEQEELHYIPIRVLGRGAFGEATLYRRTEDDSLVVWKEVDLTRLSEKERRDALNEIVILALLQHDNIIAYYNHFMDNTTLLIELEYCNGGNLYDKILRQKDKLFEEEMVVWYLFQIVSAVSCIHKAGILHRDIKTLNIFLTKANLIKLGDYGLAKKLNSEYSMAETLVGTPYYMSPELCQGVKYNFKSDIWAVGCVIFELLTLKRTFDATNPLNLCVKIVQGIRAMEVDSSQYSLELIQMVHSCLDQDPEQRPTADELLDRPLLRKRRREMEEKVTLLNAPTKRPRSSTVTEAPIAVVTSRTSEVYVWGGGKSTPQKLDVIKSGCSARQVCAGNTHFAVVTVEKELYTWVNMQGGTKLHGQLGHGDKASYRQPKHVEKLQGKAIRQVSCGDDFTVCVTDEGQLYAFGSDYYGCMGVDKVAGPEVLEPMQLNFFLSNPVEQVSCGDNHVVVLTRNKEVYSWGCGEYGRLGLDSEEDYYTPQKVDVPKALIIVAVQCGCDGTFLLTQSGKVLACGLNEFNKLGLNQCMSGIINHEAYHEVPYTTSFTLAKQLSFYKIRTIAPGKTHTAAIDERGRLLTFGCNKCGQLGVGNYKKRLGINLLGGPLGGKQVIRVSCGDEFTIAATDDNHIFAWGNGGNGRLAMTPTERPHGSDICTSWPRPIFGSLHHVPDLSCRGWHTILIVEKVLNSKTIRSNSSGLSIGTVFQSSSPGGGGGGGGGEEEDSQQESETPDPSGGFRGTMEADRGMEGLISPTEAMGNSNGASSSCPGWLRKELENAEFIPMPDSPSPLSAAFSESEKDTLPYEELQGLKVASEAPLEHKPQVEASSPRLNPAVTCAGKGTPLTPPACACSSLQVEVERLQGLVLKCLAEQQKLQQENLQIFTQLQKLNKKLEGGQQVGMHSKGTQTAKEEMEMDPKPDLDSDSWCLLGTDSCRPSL

[20] = target: T4, Inhibitor of nuclear factor kappa-B kinase subunit epsilon (Homo sapiens); settings: at 1 µM

Chain of Casein kinase II subunit alpha (Homo sapiens) (P68400 whole entry, looked up): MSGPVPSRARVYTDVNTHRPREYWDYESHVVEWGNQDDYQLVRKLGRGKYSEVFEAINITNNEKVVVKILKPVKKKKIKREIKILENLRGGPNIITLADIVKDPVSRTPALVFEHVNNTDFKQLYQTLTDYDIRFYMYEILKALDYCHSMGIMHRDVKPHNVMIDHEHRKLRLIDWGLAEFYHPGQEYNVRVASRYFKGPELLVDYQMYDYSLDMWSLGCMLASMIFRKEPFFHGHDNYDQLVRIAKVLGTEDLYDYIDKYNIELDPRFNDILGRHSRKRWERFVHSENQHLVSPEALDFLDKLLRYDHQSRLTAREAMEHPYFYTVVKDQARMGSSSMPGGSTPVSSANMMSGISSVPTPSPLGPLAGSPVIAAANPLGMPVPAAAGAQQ
Chain of Serine/threonine-protein kinase Nek6 (Homo sapiens) (Q9HC98 whole entry): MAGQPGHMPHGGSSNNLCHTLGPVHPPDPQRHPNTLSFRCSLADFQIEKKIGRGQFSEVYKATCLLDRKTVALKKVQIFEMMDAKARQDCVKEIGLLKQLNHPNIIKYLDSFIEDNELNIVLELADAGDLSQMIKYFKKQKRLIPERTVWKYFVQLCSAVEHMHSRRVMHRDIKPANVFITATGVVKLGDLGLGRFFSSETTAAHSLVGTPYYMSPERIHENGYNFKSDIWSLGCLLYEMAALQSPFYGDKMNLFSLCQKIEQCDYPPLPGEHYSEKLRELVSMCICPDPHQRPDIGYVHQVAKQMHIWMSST
Chain of Sphingosine kinase 1 (Homo sapiens) (Q9NYA1 whole entry): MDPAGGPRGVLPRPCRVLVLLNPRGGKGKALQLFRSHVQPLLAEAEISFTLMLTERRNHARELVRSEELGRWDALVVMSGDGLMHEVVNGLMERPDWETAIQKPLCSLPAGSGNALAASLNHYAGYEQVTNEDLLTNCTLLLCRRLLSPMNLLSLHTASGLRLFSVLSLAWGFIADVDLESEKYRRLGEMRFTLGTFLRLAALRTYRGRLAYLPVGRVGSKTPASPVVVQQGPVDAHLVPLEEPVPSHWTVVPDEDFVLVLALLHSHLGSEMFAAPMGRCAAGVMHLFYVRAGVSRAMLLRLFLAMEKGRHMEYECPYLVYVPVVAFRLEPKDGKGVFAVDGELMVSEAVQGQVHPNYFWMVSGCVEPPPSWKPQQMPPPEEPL
Chain of Serine/threonine-protein kinase Nek7 (Homo sapiens) (Q8TDX7 whole entry, looked up): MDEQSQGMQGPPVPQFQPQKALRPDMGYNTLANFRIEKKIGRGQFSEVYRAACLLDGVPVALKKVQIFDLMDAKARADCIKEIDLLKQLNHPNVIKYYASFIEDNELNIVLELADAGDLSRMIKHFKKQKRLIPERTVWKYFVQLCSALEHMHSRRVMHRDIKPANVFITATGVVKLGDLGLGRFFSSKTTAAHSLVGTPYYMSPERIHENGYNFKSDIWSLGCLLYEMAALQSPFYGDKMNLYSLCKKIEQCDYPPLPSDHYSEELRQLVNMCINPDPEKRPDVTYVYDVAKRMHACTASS

Structure (SMILES)	inhibition [1]	inhibition [2]	inhibition [3]	inhibition [4]	inhibition [5]	inhibition [6]	inhibition [7]	inhibition [8]	inhibition [9]	inhibition [10]	inhibition [11]	inhibition [12]	inhibition [13]	inhibition [14]	inhibition [15]	inhibition [16]	inhibition [17]	inhibition [18]	inhibition [19]	inhibition [20]
CCc1nccc2c1nc(-c1nonc1N)n2CC	-1.61%	1.28%	1.35%	0.7%	-1.05%	2.04%	-4.71%	0.02%	-1.22%	0.57%	0.36%	1.55%	0.45%	0.31%	0.37%	0.82%	2.57%	1.72%	0.19%	–
CN(C)CCOc1ccc(-c2cc(-c3ccc4c(c3)CCC4=NO)c(-c3ccncc3)o2)cc1	-2.32%	-0.68%	0.96%	-3%	0.33%	-4.03%	–	-1.54%	-1.92%	-1.86%	0.25%	0.32%	-0.54%	0.32%	-0.38%	-0.66%	-2.05%	0.51%	-0.48%	0%
Fc1ccc(-c2ncn(C3CCNCC3)c2-c2ccnc(Oc3ccc4c(c3)OCO4)n2)cc1	-2.26%	-0.59%	0%	11.3%	3.74%	5%	9.09%	6.93%	8.89%	7.17%	3.2%	6.26%	7.49%	6.41%	1.13%	1.67%	2.69%	4.77%	7.85%	5.91%
